zVAD death inh: blocks zVAD induced death of L929 cells. L929 zVAD necroptosis rescue, ATP luminescence, 24 h; with zVAD 60 µM. viability rescue, % at 10 µM. AID 1377. actives 0.38% (n = 220,000);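 active = activation, scaled between plate controls, above about 75%, limit read from the data; inactive = activation under that limit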
TNF death inh: inhibitors of TNF-alpha induced necroptosis in Jurkat FADD-/- cells | Jurkat FADD-/- TNF necroptosis rescue, ATP luminescence, 24 h; 0 = TNF only, 100 = no-TNF cells | activation (protection from cell death), % at 10 µM | actives 0.068% (n = 220,000);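 active = activation, meaning protection from cell death, of at least 50% relative to plate controls; inactive = activation below 50%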;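 also: necroptosis triggered by 40 ng/mL TNF-alpha added together with compound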
Wee1 degr inh: human Wee1 degradation inhibition, primary screen. HeLa Luc-Wee1K328M stability, luciferase luminescence; 100% = proteasome inhibitor MG132 effect. reporter increase, % at 5 µM. P30291. actives 1.2% (n = 220,000);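 active = activation above the mean of all tested compounds plus 3 SD, set per screening run, cut at about 8.8% in these data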;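 also: cells exposed to compound for 20 h before luminescence read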
Target sequence (P30291 whole entry K328M): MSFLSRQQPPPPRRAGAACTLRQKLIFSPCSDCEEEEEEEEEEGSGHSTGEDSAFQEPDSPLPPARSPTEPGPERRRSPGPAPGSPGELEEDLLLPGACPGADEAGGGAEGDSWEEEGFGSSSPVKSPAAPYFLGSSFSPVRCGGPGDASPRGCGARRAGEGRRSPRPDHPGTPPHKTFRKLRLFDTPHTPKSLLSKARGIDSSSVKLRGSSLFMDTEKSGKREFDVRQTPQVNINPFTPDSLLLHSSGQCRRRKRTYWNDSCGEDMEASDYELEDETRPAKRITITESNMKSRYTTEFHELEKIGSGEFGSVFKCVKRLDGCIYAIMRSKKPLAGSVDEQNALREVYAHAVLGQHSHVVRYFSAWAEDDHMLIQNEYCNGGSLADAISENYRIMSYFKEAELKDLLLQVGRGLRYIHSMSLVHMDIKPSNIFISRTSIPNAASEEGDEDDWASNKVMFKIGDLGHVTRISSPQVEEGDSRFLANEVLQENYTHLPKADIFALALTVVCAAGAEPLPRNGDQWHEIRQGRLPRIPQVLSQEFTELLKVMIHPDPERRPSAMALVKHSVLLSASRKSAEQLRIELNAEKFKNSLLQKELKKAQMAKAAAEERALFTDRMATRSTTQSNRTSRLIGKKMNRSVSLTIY
HSV augment: increases HSV replication in cells; HSV replication augmentation in cells, fold increase; maximum fold increase; actives 0.005% (n = 220,000); AID 1956; in the data active = maximum fold increase above about 1.5; inconclusive = no clear call, values can overlap the other calls; tested in PC3 cells
V-ATPase pHluor: alters yeast V-ATPase proton transport | S. cerevisiae, pHLuorin cytosolic pH fluorescence | AID 504577 | response, % at 10 µM | actives 0.37% (n = 350,000); in the data active = response mostly above about 7.3%, no sharp cut-off; inactive = mostly below about 5.4%; also: actives read high
Large screens that a line does not name were inactive. Most compounds without a hit are left out; they make up all but 1.4% or so of the library.

O=C(COc1ccc(-c2nnco2)cc1)N1CCOCC1	V-ATPase pHluor 15 (no result: zVAD death inh, TNF death inh, Wee1 degr inh, HSV augment)
CCCC1CCc2[nH]nc(C(=O)NN)c2C1 (stereo not drawn)	none (no result: zVAD death inh, TNF death inh, Wee1 degr inh, HSV augment)
Cc1nnc(NC(=O)CCC(=O)NCc2ccco2)s1	Wee1 degr inh 10.0
NC(=O)c1ccccc1NC(=O)CSc1nc2c(c(=O)[nH]1)CCCC2	none (no result: zVAD death inh, TNF death inh, Wee1 degr inh, HSV augment)
CC(C)(C)CC(=O)Nc1ccccc1N1CCN(c2ccccc2)CC1	Wee1 degr inh 11
COc1ccc(N2CCN(C(=O)c3cc(=O)[nH]c4ccccc34)CC2)cc1	none
CCOc1ccc(NC(=O)CSc2nnc(N)s2)c([N+](=O)[O-])c1	Wee1 degr inh 9.8
Cc1cc(N2C(=O)C(O)=C(C(=O)c3ccc(C)o3)C2c2ccc([N+](=O)[O-])cc2)no1 (stereo not drawn)	none (no result: zVAD death inh, TNF death inh, Wee1 degr inh, HSV augment)
Cn1nc(C(=O)NNc2c(F)c(F)cc(F)c2F)c2ccccc2c1=O	none
CCC1CCCCN1C(=O)/C=C/c1ccc2c(c1)OCO2 (stereo not drawn)	none (no result: zVAD death inh, TNF death inh, Wee1 degr inh, HSV augment)
CCN(CC)CCNC(=O)c1ccc(NC(=O)c2cccc(S(=O)(=O)Nc3ccc(C)cc3)c2)cc1	none
O=C(CN1CCCCCC1)Nc1ccc(S(=O)(=O)N2CCOCC2)cc1	Wee1 degr inh 9.6
COc1ccc(C(=O)N2CCN(C)C(=O)[C@@H]2C)cc1OC1CCN(C(C)C)CC1	none (no result: zVAD death inh, TNF death inh, Wee1 degr inh, HSV augment)
COc1cc(CNCc2ccccn2)ccc1OCc1ccccc1Cl	none
CN(C)c1ccc(NC(=O)Nc2ccc3c(c2)nnn3C)cc1	none (no result: zVAD death inh, TNF death inh, Wee1 degr inh, HSV augment)
O=C(Nc1ccc2c(c1)CCC2)c1c(F)cccc1Cl	Wee1 degr inh 8.9
COc1ccc(NS(=O)(=O)c2ccc3c(c2)CCC(=O)N3)c(OC)c1	V-ATPase pHluor 19
Cc1ccc(SCc2cn3ccccc3n2)cc1	Wee1 degr inh 9.3
CCC(CC)C(=O)Nc1cccc(C(=O)c2ccccc2)c1	Wee1 degr inh 9.4
C=CCN1C(=O)C(=O)N(Cc2nc3ccccc3s2)C1=O	none (no result: zVAD death inh, TNF death inh, Wee1 degr inh, HSV augment)
O=CN1CCN(C(=O)c2ccccc2Cl)CC1	none (no result: HSV augment)
COc1ccc(C2C3=C(CC(C)(C)CC3=O)Oc3ncn(CC(C)C)c(=N)c32)cc1 (stereo not drawn)	none
CCC(=O)c1cn(CC(=O)Nc2ccc(C)cc2)c2ccccc12	none (no result: zVAD death inh, TNF death inh, Wee1 degr inh, HSV augment)
CN(C)/N=C/C=C1\CCC/C(=C\c2ccc(F)c(F)c2)C1=O	Wee1 degr inh 10.4
CNCC(O)CN(c1ccccc1)c1ccccc1 (stereo not drawn)	Wee1 degr inh 9.7
CCC(C(=O)NC1CCCC1)N(C(=O)Cn1nnc(-c2ccc(C)o2)n1)c1cnc2ccccc2c1 (stereo not drawn)	Wee1 degr inh 9.8
CC1CCN(C(=O)Cn2cc3c(n2)CCCC3)CC1	none
CCOc1cc(NC(=S)NCCCN2CCOCC2)c(OCC)cc1NC(=O)c1cccs1	Wee1 degr inh 9.5
CCCNC(=O)Nc1nc2ccccc2s1	Wee1 degr inh 9.2
CCOC(=O)CSc1ccc(C(=O)Nc2ccc(OC)cc2)cn1	Wee1 degr inh 9.4
Cc1c(N2C(=O)c3ccc(F)cc3C2=O)c(=O)n(-c2ccccc2)n1C	Wee1 degr inh 9.6
CC(=O)O/N=C(\N)c1ccc(-c2csnn2)cc1	none
CCCC(=O)N(CC(=O)Nc1sc(C)c(C)c1C(N)=O)Cc1ccccc1	none
CCOC(=O)c1c(C)[nH]c(C)c1C(=O)CN1C(=O)NC(CC(C)C)C1=O (stereo not drawn)	Wee1 degr inh 9.4
COC(=O)c1cccc(NC(=O)CCc2ccccc2)c1	Wee1 degr inh 9.4
COc1ccccc1CNC(=O)CCS(=O)(=O)c1cccc2nonc12	Wee1 degr inh 9.8
CC1(C2CC2)NC(=O)N(CC(=O)Nc2ccccc2F)C1=O (stereo not drawn)	none (no result: zVAD death inh, TNF death inh, Wee1 degr inh, HSV augment)
COc1ccc(S(=O)(=O)Nc2c(NC3CCCCC3)c3ccccc3oc2=O)cc1	none (no result: zVAD death inh, TNF death inh, Wee1 degr inh, HSV augment)
CC(C)(C)c1ccc(C(=O)Nc2ccc(Oc3cccnc3)nc2)cc1	none
Cc1ccc(-n2ncc3c(SCC(=O)NNC(=O)C(C)C)ncnc32)cc1	none (no result: zVAD death inh, TNF death inh, Wee1 degr inh, HSV augment)
Cc1ccc(/C(N)=N/OC(=O)c2ccco2)cc1	none
O=C1CSC(=S)N1N=C1CCCCCC1	Wee1 degr inh 13.4
CN(/C=C/c1c([N+](=O)[O-])c(=O)n(C)c(=O)n1C)c1ccccc1	Wee1 degr inh 9.4
C1CCN(c2nc3nonc3nc2N2CCCCC2)CC1	Wee1 degr inh 10
COc1ccc(-c2noc(-c3ccc4c(c3)OCO4)n2)cc1	none
O=C(/C=C/c1ccc([N+](=O)[O-])cc1)Nc1cccnc1	Wee1 degr inh 10
CN(C)c1ccc(N/C(N)=N/c2nc(C(F)(F)F)cc(C(F)(F)F)n2)cc1	none
Clc1ccccc1-c1nnc2sc(-c3ccc4c(c3)OCO4)nn12	V-ATPase pHluor 15.8
Cc1ccc(NC(=O)C23CCC(C)(C(=O)[C@H]2Br)C3(C)C)cc1 (stereo partly drawn)	Wee1 degr inh 10.3
CCCCN(C)C(=O)c1cc2cc3cc(OC)ccc3nc2o1	Wee1 degr inh 10.2
O=C(/C=C/c1cn(CC(O)CN2CCOCC2)c2ccccc12)c1cccs1 (stereo not drawn)	HSV augment inconclusive (no result: V-ATPase pHluor)
COc1cccc(C2=NOC(C(=O)N3CCN(C(=O)c4ccco4)CC3)C2)c1 (stereo not drawn)	zVAD death inh 77.1
COCCN(CCOC)S(=O)(=O)c1ccc(C(=O)Nc2nnc(C3CC3)o2)cc1	Wee1 degr inh 9.4
COc1ccnc2c1c(=O)n(Cc1ccc(Cl)cc1)c(=O)n2C	none (no result: zVAD death inh, TNF death inh, Wee1 degr inh, HSV augment)
CCCNC(=O)c1ccc(C)c(NC(=O)C2=C(C)OCCS2)c1	none (no result: zVAD death inh, TNF death inh, Wee1 degr inh, HSV augment)
CCCCN(C)C(=O)c1cc2cc3ccc(OC)cc3nc2o1	none (no result: zVAD death inh, TNF death inh, Wee1 degr inh, HSV augment)
O=C(NNS(=O)(=O)c1ccccc1[N+](=O)[O-])c1cc2ccccc2cc1O	none (no result: zVAD death inh, TNF death inh, Wee1 degr inh, HSV augment)
Cc1ccc(NC(=O)Cc2ccsc2)cc1S(=O)(=O)N1CCOCC1	none (no result: zVAD death inh, TNF death inh, Wee1 degr inh, HSV augment)
Cc1ccc(CNC(=O)Cc2ccc(Br)cc2)cc1	none (no result: zVAD death inh, TNF death inh, Wee1 degr inh, HSV augment)
Cc1cccc(-c2nsc(SCC(=O)NCC3CCCO3)n2)c1 (stereo not drawn)	Wee1 degr inh 9.5
O=C(Oc1nsnc1N1CCCCC1)N1CCOCC1	Wee1 degr inh 8.9
CC(C)CNC(=O)c1cccc(NC(=O)CCc2ccccc2)c1	Wee1 degr inh 10
CCOC(=O)C1=C(c2ccccc2)NC(=S)NC1c1ccc(C)c([N+](=O)[O-])c1 (stereo not drawn)	none
COc1cc(OC)c2c(=O)cc(-c3ccccc3)oc2c1	none (no result: HSV augment)
CC(NC(=O)C1CCN(S(=O)(=O)N2CCC3(CC2)OCCO3)CC1)c1ccccc1 (stereo not drawn)	Wee1 degr inh 11
CCOC(=O)c1sc(NC(=S)NC(=O)C23CC4CC(CC(C4)C2)C3)cc1C	Wee1 degr inh 9.4
COC(=O)c1cc(C(=O)Nc2ccc(Cl)cn2)cc([N+](=O)[O-])c1	Wee1 degr inh 9.0
COc1ccc(NC(=O)CSc2nc(N)c(NC(=O)c3cccs3)c(=O)[nH]2)cc1	none
COc1ccc2c(=O)cc(C(F)(F)C(F)(F)F)oc2c1	none
O=C(CC1S/C(=N/N=C/c2c[nH]c3ccc(OCc4ccccc4)cc23)NC1=O)Nc1ccccc1 (stereo not drawn)	Wee1 degr inh 8.9
Cc1sc(NC(=O)Cc2ccc3c(c2)OCO3)nc1-c1ccc2c(c1)CCN2C(=O)c1ccccc1F	none

Source: PubChem BioAssay (several laboratories)
